Source: PubChem BioAssay (NCI)
This is part of a sample that, as a whole, favours compounds with a hit. Of some 83,000 tested, about 20% had one in any assay.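 Interpretation: 100, growth as untreated; towards 0, rising growth inhibition; 0, no net growth; 0 to -100, cell death. Compounds scoring below 10 were considered active.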 A number with no mark means an inactive call. The source made the active and inactive calls.

Key:
Assay in all cases: NCI-60 one-dose screen, 48 h (100 = growth as untreated, 0 = no growth, -100 = all killed)
Conditions in all cases: 10 µM unless noted
HCT-15 colon = tested on: HCT-15 colon
HT29 colon = tested on: HT29 colon
SNB-75 CNS = tested on: SNB-75 CNS
SNB-19 CNS = tested on: SNB-19 CNS
U251 CNS = tested on: U251 CNS
PC-3 prostate = tested on: PC-3 prostate
UACC-62 melanoma = tested on: UACC-62 melanoma
LOX IMVI melanoma = tested on: LOX IMVI melanoma
SK-MEL-28 melanoma = tested on: SK-MEL-28 melanoma
SK-MEL-2 melanoma = tested on: SK-MEL-2 melanoma
EKVX NSCLC = tested on: EKVX NSCLC
SN12C renal = tested on: SN12C renal
TK-10 renal = tested on: TK-10 renal
ACHN renal = tested on: ACHN renal
CAKI-1 renal = tested on: CAKI-1 renal
A498 renal = tested on: A498 renal
CCRF-CEM leukemia = tested on: CCRF-CEM leukemia
MOLT-4 leukemia = tested on: MOLT-4 leukemia
SK-MEL-5 melanoma = tested on: SK-MEL-5 melanoma
UO-31 renal = tested on: UO-31 renal

Compound	growth (HCT-15 colon)	growth (HT29 colon)	growth (SNB-75 CNS)	growth (SNB-19 CNS)	growth (U251 CNS)	growth (PC-3 prostate)	growth (UACC-62 melanoma)	growth (LOX IMVI melanoma)	growth (SK-MEL-28 melanoma)	growth (SK-MEL-2 melanoma)	growth (EKVX NSCLC)	growth (SN12C renal)	growth (TK-10 renal)	growth (ACHN renal)	growth (CAKI-1 renal)	growth (A498 renal)	growth (CCRF-CEM leukemia)	growth (MOLT-4 leukemia)	growth (SK-MEL-5 melanoma)	growth (UO-31 renal)
COc1ccc(OC)c(/C=C/c2nnc(Nc3ccccc3)o2)c1	90.5%	93.6%	82.1%	96.9%	98%	93.8%	92.1%	99.5%	108%	95%	89.9%	90.1%	92.5%	97.2%	78.3%	73.7%	87.2%	68.3%		
CCc1ccc(Oc2c(-c3ccc(OCc4ccc(Cl)cc4)cc3O)nn(C)c2C(F)(F)F)cc1	4.91% (active)	-11.1% (active)	-0.904% (active)	18.2%	1.22% (active)		-2.19% (active)	-24.6% (active)	20.1%	-30.7% (active)	9.36% (active)	4.95% (active)	-1.88% (active)	5.42% (active)	3.34% (active)	-22.6% (active)	1.82% (active)	-13.6% (active)	-76.4% (active)	-22.9% (active)
COc1ccc(OC)c(/C=C/C(=O)N/N=C/c2ccccc2)c1	42%	20.7%	41.1%	47.9%	43.5%		61%	42.1%	65.5%	-1.33% (active)	64%	52.1%	56.7%	62.8%	47.5%	38.7%	55.2%	36.5%	30.8%	56.6%
C[C@H](C(=O)Nc1ccc(S(N)(=O)=O)cc1)S(=O)(=O)c1ccccc1	98.1%	107%	96.9%	95.5%	97.5%		102%	98%	115%	102%	98.3%	101%	95.4%	98.9%	95.2%	106%	105%	105%	99.2%	85.8%
O=C1c2cccc3cccc(c23)C(=O)N1N1C(=O)c2cccc3c(NC4CCCCC4)ccc(c23)C1=O	96.6%	95.9%	87.5%	89.1%	99.7%		83.5%	92.1%	100%	105%		91.7%	126%	92.2%	79.9%	95.5%	89.1%	89.6%	96.7%	66.3%
NCCOc1ncccc1/C=C1\C2C=CC=CC2C2C=CC(F)=CC12 (stereo not drawn)	7.3% (active)	14.4%	40.3%	16%	10.8%		31.5%	-22.5% (active)	64.3%	113%	43.9%	-3.7% (active)	41.7%	-34% (active)	25%	17.2%	3.62% (active)	0.118% (active)	21.7%	-0.645% (active)
CCN(CC)CCNC(=O)c1cn2ncnc(Oc3ccc(NC(=O)Nc4ccc(Cl)c(C(F)(F)F)c4)cc3)c2c1C	-65.2% (active)	-68.2% (active)	-27% (active)	-83.4% (active)	-78% (active)		-81.2% (active)	-98.8% (active)	-89.9% (active)	-51.7% (active)	-47.7% (active)	-92.5% (active)	-66% (active)	-55.2% (active)	-58.9% (active)	-6.51% (active)	-8.36% (active)	-45% (active)	-99% (active)	-92% (active)
CCCCCCn1c(-c2ccc(C(=O)O/N=C(\N)c3ccc4c(c3)OCO4)cc2)nc(-c2ccccc2)c1-c1ccccc1	7.82% (active)	36.3%	-6.91% (active)	55.3%	8.25% (active)		48.1%	-95.1% (active)	59.1%	70.9%	-33.5% (active)	-7.53% (active)	-9.77% (active)	-88.2% (active)	-21.3% (active)	37.2%	-34.4% (active)	0.83% (active)	62%	-89.2% (active)
COc1ccc(-c2nc(NN)c3c(C)nn(-c4ccc(F)cc4)c3n2)cc1	31.2%	7.11% (active)	23.3%	35.1%	27.1%	42.3%	36.2%	41.9%	61.4%	24.1%		44.5%	77.3%	40.2%	36.9%	20.8%	23.4%	37.5%		51.2%
CN1CCN(Cc2ccc(NC(=O)c3cncc(C#Cc4cnccc4C#N)c3)cc2C(F)(F)F)CC1	55%	27.5%	122%	102%	77.3%		41.5%	12.4%	30.1%	52%		60.5%	108%	66.8%	54.8%	84.9%	59%	66.1%	54%	43.5%
CCCCCCCCCCCCCCCCCCOc1ccccc1CCCOP(=O)(O)OCC[N+](C)(C)C	51.3%	12.7%	83.3%	33.7%	39.4%		55.7%	58.1%	93.1%	102%	74.1%	60.9%	1.65% (active)	84.5%	43.4%	54.1%	34%	33.7%	80.9%	68.5%
FC(F)(F)c1cc(Nc2ccc3c(OCCCN4CCOCC4)cccc3n2)ccc1Cl	-39.8% (active)	-22.7% (active)	40.8%	35.9%	9.5% (active)		55.3%	-37.6% (active)	41.9%	99.6%	48.8%	66.9%	76.6%	50.7%	55.9%	67.1%	24.8%	18.3%	69.5%	
COc1cc(-c2nc3sccn3c2-c2ccnc(NCCCNS(=O)(=O)c3ccc(F)cc3)n2)ccc1F	44.8%	61%	59.9%	96.3%	91.4%		29.7%	48.3%	73.9%	69.6%	83.6%	62.1%	118%	60.7%	61.1%	96.7%	24.7%	47.7%	40.7%	48.6%
c1ccc2c(c1)Nc1ccncc1S2	99.7%	90.5%	86.3%	107%	102%		96.8%	85.8%	128%	119%	73.1%	97.6%	109%	94.2%	61.2%	80.7%	117%	142%	93.3%	78.5%
S=C(c1cccs1)N1CCN(c2cccc(Cl)c2)CC1	88.7%	89.8%	100%	102%	93.7%		88.1%	109%	104%	99%	115%	101%	101%	100%	92.4%	96.7%	87.9%	92.5%	92.1%	88.8%
CC(C)(C)NC(=O)C(OC(=O)c1cccc(Cl)c1)c1ccc(Cl)cc1 (stereo not drawn)	103%	87.6%	103%	103%	94.5%	94%	104%	94.1%	105%	96.1%		101%	93.2%	107%	99.3%	83.1%	103%	107%		90.1%
